smiles,measurement,setting,value
COc1cc(N2CCN(C)CC2)ccc1Nc1ncc2c(n1)N(C)c1ccccc1C(=O)N2 [XMD8-87],Kinases covered,PTK6,PTK6
CCCc1cc(N2CCCN(C)CC2)nc2sc3c(N)ncnc3c12 [BI00604564],Kinases covered,RIOK2,RIOK2
Cc1cc(NC(=O)c2cccc(NC(=O)/C=C/CN(C)C)c2)ccc1Nc1nccc(-c2cccnc2)n1 [JNK-IN-7],Kinases covered,RIOK2,RIOK2
CC1=C(C(=O)Nc2ccc3[nH]ncc3c2)C(c2ccc(Cl)c(Cl)c2)CC(=O)N1 (centres unmarked) [GSK299115A],Kinases covered,ROCK1,ROCK1
CCn1c(-c2nonc2N)nc2cncc(C(=O)N3CC[C@H](N)C3)c21.Cl [SB-772077-B],Kinases covered,ROCK2,ROCK2
same,Kinases covered,RPS6KA5,RPS6KA5
same,Kinases covered,RSK1,RSK1
CCn1c(-c2nonc2N)nc2cncc(CNC3CCNCC3)c21 [SB-747651A],Kinases covered,ROCK2,ROCK2
same,Kinases covered,RSK,RSK
COc1cc(Nc2cnc(C#N)c(O[C@H](C)CN(C)C)n2)ncc1-c1cnn(C)c1 [CCT244747],Kinases covered,RPS6KA1,RPS6KA1
same,Kinases covered,RPS6KA3,RPS6KA3
CCCNC(=O)c1ccc(Nc2ncc(C(F)(F)F)c(Nc3ccccc3C(C)=O)n2)c(Br)c1 [BI00801818],Kinases covered,RSK1,RSK1
same,Kinases covered,RSK2,RSK2
COc1ccc2[nH]c3c4[nH]c5ccc(OC)cc5c4c4c(c3c2c1)C(=O)NC4=O [GW296115X],Kinases covered,RSK3,RSK3
CC(C)N1CC(=O)N(C)c2cnc(Nc3cccc(S(=O)(=O)CCN4CCOCC4)c3)nc21 [BI00009348],Kinases covered,RSK4,RSK4
CCn1cc(-c2ccnc3[nH]c(-c4cccc(CN(C)C)c4)cc23)c(-c2ccc(NC(=O)N(C)C)cc2)n1 [GSK1070916],Kinases covered,SIK,SIK
COc1cc2c(cc1OC)C(=C(Nc1ccccc1)c1cccc(CN)c1)C(=O)N2 [BIBF0846CL],Kinases covered,SNARK,SNARK
